The source of these data is the supplement of paper PMC8371130.

Structures can show the parent of a compound that is named as a salt.

The first experiment deals with HL-1. As to the kind of experiment: relative cell viability (CellTiter-Glo) vs DMSO control (% of DMSO control); higher = more viable cells. The conditions noted are these: oxygen condition: normoxia 72 h; 200 nM. In outline:
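Cell viability was determined from CellTiter-Glo luminescence, expressed relative to vehicle-treated control cells. The cells were HL-1 mouse atrial cardiomyocytes, plated at 1000 cells per well in 384-well plates with compounds at 40, 200, 1000 or 5000 nM in 0.01% DMSO. One day after plating, they underwent 48 h of hypoxia (1% O2) in a hypoxic workstation followed by 24 h of reoxygenation in a normal incubator, or were kept in normoxia for an equal time.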
For orientation: Cellular ATP, detected with luciferase, serves as a proxy for viable cell number.
`Nc1c2c(nc3ccccc13)CCCC2` [Tacrine HCl] displayed a relative cell viability of 82.5.
On the same count and under the same terms, as for `O=P(O)(O)C(O)(Cn1ccnc1)P(=O)(O)O` [Zoledronic Acid], the figure is 107.
Still for that read-out and setting: the same measure for `O=C(c1ccc(OCCN2CCCCC2)cc1)c1c(-c2ccc(O)cc2)sc2cc(O)ccc12` [Evista]: 107.
In the case of `CCCN(CCC)S(=O)(=O)c1ccc(C(=O)O)cc1` [Probenecid], the relative cell viability stood at 104.
Molecule `CS(=O)(=O)c1ccc(C2=C(c3ccccc3)C(=O)OC2)cc1` [Rofecoxib] gave a relative cell viability of 94.4.
For the molecule `CN(C)c1nc(N(C)C)nc(N(C)C)n1` [Altretamine], the relative cell viability is 103.
Consider `Cc1cccc(C)c1OCC(C)N` (configuration not stated) [Mexiletine HCl], for which the relative cell viability came out at 105.
`CCNC(=O)CCC/C=C\C[C@@H]1[C@@H](/C=C/[C@@H](O)CCc2ccccc2)[C@H](O)C[C@@H]1O` [Bimatoprost] came in with a relative cell viability of 101.
Still for that read-out and setting: the same measure for `C[C@]12CC[C@@H]3c4ccc(O)cc4C[C@@H](CCCCCCCCC[S+]([O-])CCCC(F)(F)C(F)(F)F)[C@H]3[C@@H]1CC[C@@H]2O` (some centres not stated) [Fulvestrant]: 117.
For `CCc1c2c(nc3ccc(OC(=O)N4CCC(N5CCCCC5)CC4)cc13)-c1cc3c(c(=O)n1C2)COC(=O)[C@]3(O)CC` [Irinotecan HCl Trihydrate], the relative cell viability was determined as 83.5.
Still for that read-out and setting: as for `Cc1cn(-c2cc(NC(=O)c3ccc(C)c(Nc4nccc(-c5cccnc5)n4)c3)cc(C(F)(F)F)c2)cn1` [Nilotinib], the figure is 104.

Still in this experiment, the particulars now being: oxygen condition: normoxia 72 h; 1000 nM.
`CCOc1nc2cccc(C(=O)OC(C)OC(=O)OC3CCCCC3)c2n1Cc1ccc(-c2ccccc2-c2nn[nH]n2)cc1` (configuration not stated) [Candesartan cilexetil] registered a relative cell viability of 101.
On the same count and under the same terms, as for `Nc1cc(N2CCCCC2)nc(N)[n+]1[O-]` [Minoxidil], the figure is 112; as for `Cc1ccc(NC(=O)c2ccc(CN3CCN(C)CC3)cc2)cc1Nc1nccc(-c2cccnc2)n1` [Imatinib Mesylate], 156.
Still for that read-out and setting: as for `OCCN(CCO)c1nc(N2CCCCC2)c2nc(N(CCO)CCO)nc(N3CCCCC3)c2n1` [Dipyridamole], the figure is 98; as for `Nc1ccn([C@@H]2O[C@H](CO)[C@@H](O)C2(F)F)c(=O)n1` [Gemcitabine HCl], 3.77.
In turn, `CCCCCCNC(=O)n1cc(F)c(=O)[nH]c1=O` [Carmofur] displayed a relative cell viability of 44.3.
Molecule `CC(S)C(=O)NCC(=O)O` (configuration not stated) [Tiopronin] had a relative cell viability of 101.
In turn, `COc1cc(C(C)=O)ccc1OCCCN1CCC(c2noc3cc(F)ccc23)CC1` [Iloperidone] returned a relative cell viability of 119.
On the same count and under the same terms, the same measure for `CCN1CCC[C@H]1CNC(=O)c1cc(S(N)(=O)=O)ccc1OC` [Levosulpiride]: 108; for `NS(=O)(=O)Cc1noc2ccccc12` [Zonisamide]: 116; for `Cc1nc2n(c(=O)c1CCN1CCC(c3noc4cc(F)ccc34)CC1)CCCC2` [Risperidone]: 104.
On the same count and under the same terms, the same measure for `Cc1c(OCC(F)(F)F)ccnc1C[S@@+]([O-])c1nc2ccccc2[nH]1` [Dexlansoprazole]: 104; for `Cc1cc(N)c2ccccc2[n+]1CCCCCCCCCC[n+]1c(C)cc(N)c2ccccc21` [Dequalinium chloride]: 97.3.
The same measure, in the same setting: the same measure for `COc1cc2c(cc1OC)CC(=O)N(CCCN(C)C[C@H]1Cc3cc(OC)c(OC)cc31)CC2` [Ivabradine HCl]: 102; for `CC(C)(Sc1cc(C(C)(C)C)c(O)c(C(C)(C)C)c1)Sc1cc(C(C)(C)C)c(O)c(C(C)(C)C)c1` [Probucol]: 105; for `COc1cc([C@@H]2c3cc4c(cc3[C@@H](O[C@@H]3O[C@@H]5CO[C@@H](C)O[C@H]5[C@H](O)[C@H]3O)[C@H]3COC(=O)[C@H]23)OCO4)cc(OC)c1O` [Etoposide]: 40.
In turn, `Cc1ccc(C(=O)c2cc(O)c(O)c([N+](=O)[O-])c2)cc1` [Tolcapone] came in with a relative cell viability of 103.
The same measure, in the same setting: as for `CC[C@]1(O)C[C@@H]2CN(CCc3c([nH]c4ccccc34)[C@@](C(=O)OC)(c3cc4c(cc3OC)N(C)[C@H]3[C@@](O)(C(=O)OC)[C@H](OC(C)=O)[C@]5(CC)C=CCN6CC[C@]43[C@@H]65)C2)C1` [Vinblastine], the figure is 36; as for `CN1CCC(=C2c3ccccc3CC(=O)c3sccc32)CC1` [Ketotifen fumarate], 105; as for `CN(C)CC/C=C1/c2ccccc2COc2ccc(CC(=O)O)cc21` [Olopatadine hydrochloride], 97.1.
Same read-out and setting: the same measure for `CCC[C@@H]1C[C@@H](C(=O)N[C@@H]([C@H]2O[C@H](SC)[C@H](O)[C@@H](O)[C@H]2O)[C@@H](C)O)N(C)C1` [Lincomycin hydrochloride]: 100.
